Structures are written as SMILES. ± gives the standard deviation of the averaged measurements. Of roughly 6,200 targets only a part is listed; those with the largest changes were picked by preference.

What all share (assay): NP40-soluble protein abundance relative to vehicle (solubility fold change) (ratio); higher = more soluble protein in presence of AMP-PNP
The target in one assay is T1, D6R9V8|Q9UKY7 (UniProt Q9UKY7).
T1 sequence (whole entry): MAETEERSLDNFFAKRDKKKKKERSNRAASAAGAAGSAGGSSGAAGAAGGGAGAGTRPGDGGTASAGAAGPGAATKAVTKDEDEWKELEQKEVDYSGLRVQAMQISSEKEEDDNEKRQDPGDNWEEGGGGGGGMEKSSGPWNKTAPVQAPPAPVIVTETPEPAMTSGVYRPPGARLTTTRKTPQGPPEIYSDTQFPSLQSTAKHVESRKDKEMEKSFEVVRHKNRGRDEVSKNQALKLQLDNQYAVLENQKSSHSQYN
Summed up:
(§1)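 Values are fold changes against the detergent-processed vehicle, based on vsn-normalised intensities. Jurkat crude lysate was treated at eight concentrations from 0.1 to 10 mM (10 min at room temperature, then 3 min at 37 °C), solubilised with 0.8% NP40 and benzonase, ultracentrifuged and analysed by TMT-labelled LC-MS/MS over three independent experiments.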

A further assay concerns the target T2, E9PNW4|E9PR17|P13987 (UniProt P13987).
T2 sequence (whole entry): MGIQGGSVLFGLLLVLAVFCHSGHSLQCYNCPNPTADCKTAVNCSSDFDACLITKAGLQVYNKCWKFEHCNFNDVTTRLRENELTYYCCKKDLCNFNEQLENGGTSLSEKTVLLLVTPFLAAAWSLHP
The gist of the method:
as §1

Another assay addresses T3, UniProt O43861|O43861-2.
T3 sequence (whole entry): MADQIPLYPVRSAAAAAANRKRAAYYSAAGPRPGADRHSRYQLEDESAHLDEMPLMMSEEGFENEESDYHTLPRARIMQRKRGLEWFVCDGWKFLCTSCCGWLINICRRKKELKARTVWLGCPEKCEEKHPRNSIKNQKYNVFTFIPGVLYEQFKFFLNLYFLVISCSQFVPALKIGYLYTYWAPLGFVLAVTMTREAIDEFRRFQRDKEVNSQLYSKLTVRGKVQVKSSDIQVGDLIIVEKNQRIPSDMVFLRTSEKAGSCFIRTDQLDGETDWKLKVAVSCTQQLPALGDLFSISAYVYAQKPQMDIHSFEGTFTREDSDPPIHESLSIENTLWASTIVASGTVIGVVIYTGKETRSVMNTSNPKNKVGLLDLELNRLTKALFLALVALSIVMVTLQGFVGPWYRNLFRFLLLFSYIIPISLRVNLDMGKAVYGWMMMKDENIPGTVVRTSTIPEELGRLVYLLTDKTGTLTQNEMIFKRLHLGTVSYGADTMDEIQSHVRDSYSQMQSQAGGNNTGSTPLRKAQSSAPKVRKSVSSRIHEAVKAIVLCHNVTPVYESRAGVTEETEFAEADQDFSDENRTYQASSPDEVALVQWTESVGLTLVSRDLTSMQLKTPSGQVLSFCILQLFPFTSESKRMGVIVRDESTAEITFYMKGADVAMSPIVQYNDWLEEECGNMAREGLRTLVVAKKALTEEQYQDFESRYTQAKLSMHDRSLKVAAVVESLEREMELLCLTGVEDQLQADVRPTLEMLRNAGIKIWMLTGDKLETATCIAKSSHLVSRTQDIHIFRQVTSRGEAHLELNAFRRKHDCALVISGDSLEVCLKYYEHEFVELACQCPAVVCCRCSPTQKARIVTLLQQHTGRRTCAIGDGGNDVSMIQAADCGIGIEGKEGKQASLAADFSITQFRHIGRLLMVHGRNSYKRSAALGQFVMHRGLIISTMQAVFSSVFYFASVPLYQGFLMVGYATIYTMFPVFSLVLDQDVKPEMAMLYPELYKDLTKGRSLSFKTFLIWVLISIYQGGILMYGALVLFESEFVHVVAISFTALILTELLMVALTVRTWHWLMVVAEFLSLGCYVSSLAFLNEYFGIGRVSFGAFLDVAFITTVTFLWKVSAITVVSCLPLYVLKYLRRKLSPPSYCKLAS
Summed up: as §1

A further assay addresses T4, ZW10 (UniProt O43264).
T4 sequence (whole entry): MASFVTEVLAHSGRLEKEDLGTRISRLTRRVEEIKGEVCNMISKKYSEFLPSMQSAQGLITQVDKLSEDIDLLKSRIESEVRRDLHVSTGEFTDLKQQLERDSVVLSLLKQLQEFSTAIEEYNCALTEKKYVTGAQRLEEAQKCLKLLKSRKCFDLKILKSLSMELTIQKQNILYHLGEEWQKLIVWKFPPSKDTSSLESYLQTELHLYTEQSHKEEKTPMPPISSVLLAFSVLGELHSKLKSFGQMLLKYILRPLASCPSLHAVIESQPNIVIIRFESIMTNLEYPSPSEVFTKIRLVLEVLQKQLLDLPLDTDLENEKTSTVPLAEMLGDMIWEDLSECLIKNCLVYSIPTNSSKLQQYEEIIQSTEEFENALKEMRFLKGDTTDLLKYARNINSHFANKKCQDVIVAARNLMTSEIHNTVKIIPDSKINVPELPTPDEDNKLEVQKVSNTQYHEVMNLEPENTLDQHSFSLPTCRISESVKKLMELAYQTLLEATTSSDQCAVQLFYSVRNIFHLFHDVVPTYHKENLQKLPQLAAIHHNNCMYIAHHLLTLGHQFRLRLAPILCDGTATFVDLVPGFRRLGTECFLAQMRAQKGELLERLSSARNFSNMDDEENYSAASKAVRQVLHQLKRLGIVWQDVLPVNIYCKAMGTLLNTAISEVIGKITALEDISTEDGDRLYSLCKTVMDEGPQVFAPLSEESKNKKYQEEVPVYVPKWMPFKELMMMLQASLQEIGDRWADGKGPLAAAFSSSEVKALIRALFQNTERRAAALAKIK
Summed up:
as §1

For the compound `Nc1ncnc2c1ncn2[C@@H]1O[C@H](COP(=O)(O)OP(=O)(O)NP(=O)(O)O)[C@@H](O)[C@H]1O` [adenylyl imidodiphosphate], the NP40-soluble protein abundance was found to be 1.03 ± 0.021 in the assay with D6R9V8|Q9UKY7 (concentration: 1mM); 1.09 ± 0.089 in the assay with D6R9V8|Q9UKY7 (concentration: 2mM); 1.03 ± 0.034 with D6R9V8|Q9UKY7 (concentration: 4mM); 1.04 ± 0.034 in the assay with D6R9V8|Q9UKY7 (concentration: 6mM); 0.993 ± 0.028 with D6R9V8|Q9UKY7 (concentration: 8mM); 1.05 ± 0.07 with D6R9V8|Q9UKY7 (concentration: 10mM). Besides, the NP40-soluble protein abundance with E9PNW4|E9PR17|P13987 (concentration: 1mM) stood at 1.05 ± 0.053; with E9PNW4|E9PR17|P13987 (concentration: 2mM) it was 1.11 ± 0.13; with E9PNW4|E9PR17|P13987 (concentration: 4mM), 1.03 ± 0.049; in the assay with E9PNW4|E9PR17|P13987 (concentration: 6mM) it was 1.07 ± 0.051; with E9PNW4|E9PR17|P13987 (concentration: 8mM) it was 1.1 ± 0.015; in the assay with E9PNW4|E9PR17|P13987 (concentration: 10mM) it was 1.06 ± 0.03. The NP40-soluble protein abundance with UniProt O43861|O43861-2 (concentration: 1mM) came out at 1.01 ± 0.022; with UniProt O43861|O43861-2 (concentration: 2mM), 1 ± 0.012; in the assay with UniProt O43861|O43861-2 (concentration: 4mM), 1.01 ± 0.025; with UniProt O43861|O43861-2 (concentration: 6mM) it was 0.986 ± 0.013; with UniProt O43861|O43861-2 (concentration: 8mM), 1 ± 0.041; with UniProt O43861|O43861-2 (concentration: 10mM), 1.024 ± 0.0049. Further, the NP40-soluble protein abundance was found to be 0.994 ± 0.031 in the assay with ZW10 (concentration: 1mM); 0.974 ± 0.043 with ZW10 (concentration: 2mM); 0.977 ± 0.047 with ZW10 (concentration: 4mM); 0.936 ± 0.064 with ZW10 (concentration: 6mM); 0.919 ± 0.081 with ZW10 (concentration: 8mM); 0.941 ± 0.07 with ZW10 (concentration: 10mM).

For the origin of these results see the supplement of paper PMC6411743.
